Source: publication PMC6602471
Whole data set: some 1,300 sequences, median “log fluorescence intensity” near 8.3, cut for the highest 2% near 12. The sample as a whole holds a higher share of the highest values than the screen did.

Molecular target: T1, ETS1 (Homo sapiens, UniProt P14921 1-441)
T1 sequence: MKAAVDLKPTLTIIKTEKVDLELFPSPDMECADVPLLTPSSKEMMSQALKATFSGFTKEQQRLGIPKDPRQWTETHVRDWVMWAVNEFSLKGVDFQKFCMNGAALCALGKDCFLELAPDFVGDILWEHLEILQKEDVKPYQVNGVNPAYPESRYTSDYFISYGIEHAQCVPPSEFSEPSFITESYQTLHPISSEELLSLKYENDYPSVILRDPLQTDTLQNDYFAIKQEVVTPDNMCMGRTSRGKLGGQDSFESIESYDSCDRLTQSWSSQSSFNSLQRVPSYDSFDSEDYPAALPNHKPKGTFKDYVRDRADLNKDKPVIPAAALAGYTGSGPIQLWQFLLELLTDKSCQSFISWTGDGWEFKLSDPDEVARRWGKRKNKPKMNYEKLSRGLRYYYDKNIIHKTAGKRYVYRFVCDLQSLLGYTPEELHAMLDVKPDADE
Test: custom PBM; custom protein-binding microarray; buffer, salt, pH and temperature not stated; high values mean tight binding
Conditions: dsDNA, one strand shown

| Sequence | binding signal |
| --- | --- |
| CAGCATAGGACTTCTTCACTGAAGCAATTGATAACCGTCTTGATTCGCTTGACGCTGCTG | 8.32 log fluorescence intensity |
| GCTGCTGCGGTGCACACCCCACCGGATGTGACCCCGGTCTTGATTCGCTTGACGCTGCTG | 10.3 log fluorescence intensity |
| CACAATTTTTACAGTAATGGAGCACGCGTAACTCCTGTCTTGATTCGCTTGACGCTGCTG | 8.32 log fluorescence intensity |
| CGGAAGTGTCGTAAACGTCGGATTTCCGGTTCTTCTGTCTTGATTCGCTTGACGCTGCTG | 12.5 log fluorescence intensity |
| TGTCGGGTAAGGGTATGTAGATCACGTGAATGAAAAGTCTTGATTCGCTTGACGCTGCTG | 8.34 log fluorescence intensity |
| GGAAAAAGGCCCAGGATAACACCGGAAGTGGGCTTAGTCTTGATTCGCTTGACGCTGCTG | 12.2 log fluorescence intensity |
| TCCGGCTACCAGCTCCACCCACTTCAAGCCTTGTAGGTCTTGATTCGCTTGACGCTGCTG | 8.4 log fluorescence intensity |
| CTGGGACTTGACCCAACTCTGCCACGTGGGTCGATTGTCTTGATTCGCTTGACGCTGCTG | 8.33 log fluorescence intensity |
| CGGAAGTGTCGTAAACGTCGTATATCCGGTTCTTCTGTCTTGATTCGCTTGACGCTGCTG | 11.8 log fluorescence intensity |
| CAGCAAAGGACTTCTTCCCTGAAGCAATTGATAACCGTCTTGATTCGCTTGACGCTGCTG | 8.31 log fluorescence intensity |
| CACAATTTTTACAGTAATGTAGCACGCGTAAATCCTGTCTTGATTCGCTTGACGCTGCTG | 8.32 log fluorescence intensity |
| GATTAATTTCTGCCCTTATTCGAACGTGCCATAACAGTCTTGATTCGCTTGACGCTGCTG | 8.42 log fluorescence intensity |
| CGGAAGTGTCGCAAACGTCGGATATCCGGTTCTTCTGTCTTGATTCGCTTGACGCTGCTG | 12 log fluorescence intensity |
| GGAAAAAGGCCCAGGGTAACACCGGAAGTGCGCTTAGTCTTGATTCGCTTGACGCTGCTG | 11.7 log fluorescence intensity |
| GCTGCAGCGGTGCATACCCCACCGGATGTGACCCCGGTCTTGATTCGCTTGACGCTGCTG | 10.4 log fluorescence intensity |
| GTGTATAGGATCCCATCCAACACACGCGTTAAAATGGTCTTGATTCGCTTGACGCTGCTG | 8.37 log fluorescence intensity |
| CGGAAGTGTCGTAAACGTCGGATATCCGGTTTTTCTGTCTTGATTCGCTTGACGCTGCTG | 11.9 log fluorescence intensity |
| GCTGCTGCGGTGCATAACCCACCGGATGTGACCCCGGTCTTGATTCGCTTGACGCTGCTG | 10.4 log fluorescence intensity |
| CGGAAGTGTCGTAAACGTCGGTTATCCGGTTCTTCTGTCTTGATTCGCTTGACGCTGCTG | 9.21 log fluorescence intensity |
| TAAAGGGAAGACGGTTGTGGTAGTTCCGGGTAATAAGTCTTGATTCGCTTGACGCTGCTG | 8.57 log fluorescence intensity |
| CAGCATAGGACTTGTTCCCTGAAGCAATTGATAACCGTCTTGATTCGCTTGACGCTGCTG | 8.34 log fluorescence intensity |

| Sequence | binding signal |
| --- | --- |
| GCTGCTGCGGTGCATACACCACCGGATGTGACCCCGGTCTTGATTCGCTTGACGCTGCTG | 10.2 log fluorescence intensity |
| GATTAATCTCTGCCCTTATTCGCACGTGCCATAACAGTCTTGATTCGCTTGACGCTGCTG | 8.31 log fluorescence intensity |
| CACAATTTTTACAGTAGTGTAGCACGCGTAACTCCTGTCTTGATTCGCTTGACGCTGCTG | 8.33 log fluorescence intensity |
| TAAAGGGAAGACGGTTGTGGTAGTTGCGGGTATTAAGTCTTGATTCGCTTGACGCTGCTG | 8.38 log fluorescence intensity |
| ACTGCTGCGGTGCATACCCCACCGGATGTGACCCCGGTCTTGATTCGCTTGACGCTGCTG | 10.4 log fluorescence intensity |
| GCTGCTGCGGTGCATACCCCACCGGATGTGACCCCTGTCTTGATTCGCTTGACGCTGCTG | 10.1 log fluorescence intensity |
| TAAAGGGAAGACCGTTGTGGTAGTTCCGGGTATTAAGTCTTGATTCGCTTGACGCTGCTG | 8.5 log fluorescence intensity |
| CGGAAGTGTCGTAAACGTCGGATACCCGGTTCTTCTGTCTTGATTCGCTTGACGCTGCTG | 8.31 log fluorescence intensity |
| CGGAAGTGTCGTAAACGTCGGATATCTGGTTCTTCTGTCTTGATTCGCTTGACGCTGCTG | 8.37 log fluorescence intensity |
| GGAAAAAGGCCCAGGGTGACACCGGAAGTGGGCTTAGTCTTGATTCGCTTGACGCTGCTG | 11.8 log fluorescence intensity |
| GGAAAAAGGCCCAGGCTAACACCGGAAGTGGGCTTAGTCTTGATTCGCTTGACGCTGCTG | 12.1 log fluorescence intensity |
| GCTGCTGTGGTGCATACCCCACCGGATGTGACCCCGGTCTTGATTCGCTTGACGCTGCTG | 10.3 log fluorescence intensity |
| TCCGGCTAACAGCTCCACCCACTTCAGGCCTTGTAGGTCTTGATTCGCTTGACGCTGCTG | 8.32 log fluorescence intensity |
| TAAAGCGAAGACGGTTGTGGTAGTTCCGGGTATTAAGTCTTGATTCGCTTGACGCTGCTG | 8.48 log fluorescence intensity |
| CAGCATAGGACTTCTTCCCTGAAGGAATTGATAACCGTCTTGATTCGCTTGACGCTGCTG | 8.32 log fluorescence intensity |
| TAAAGGGAAGAGGGTTGTGGTAGTTCCGGGTATTAAGTCTTGATTCGCTTGACGCTGCTG | 8.6 log fluorescence intensity |
| GCTGCTGCTGTGCATACCCCACCGGATGTGACCCCGGTCTTGATTCGCTTGACGCTGCTG | 9.42 log fluorescence intensity |
| GCTGCTGCGGTGCGTACCCCACCGGATGTGACCCCGGTCTTGATTCGCTTGACGCTGCTG | 9.93 log fluorescence intensity |
| CGGCAGTGTCGTAAACGTCGGATATCCGGTTCTTCTGTCTTGATTCGCTTGACGCTGCTG | 11.7 log fluorescence intensity |
| GGAAAAAGGCCCAGGGTAACACCGGAAGTGGGCCTAGTCTTGATTCGCTTGACGCTGCTG | 12.1 log fluorescence intensity |
